Screening data (PubChem BioAssay)
This is one part of a sample in which hits are shown more often than they occur.
ST2 IL33 inh – blocks human ST2 binding to IL-33. Q01638. AID 1259354. 78,000 compounds, 2.3% hits. AlphaLISA ST2-Fc/biotin-IL-33 interaction, 1 h. inhibition, % for hits at 17 µM; in the data active means inhibition above about 30%
Target sequence (Q01638 whole entry, looked up): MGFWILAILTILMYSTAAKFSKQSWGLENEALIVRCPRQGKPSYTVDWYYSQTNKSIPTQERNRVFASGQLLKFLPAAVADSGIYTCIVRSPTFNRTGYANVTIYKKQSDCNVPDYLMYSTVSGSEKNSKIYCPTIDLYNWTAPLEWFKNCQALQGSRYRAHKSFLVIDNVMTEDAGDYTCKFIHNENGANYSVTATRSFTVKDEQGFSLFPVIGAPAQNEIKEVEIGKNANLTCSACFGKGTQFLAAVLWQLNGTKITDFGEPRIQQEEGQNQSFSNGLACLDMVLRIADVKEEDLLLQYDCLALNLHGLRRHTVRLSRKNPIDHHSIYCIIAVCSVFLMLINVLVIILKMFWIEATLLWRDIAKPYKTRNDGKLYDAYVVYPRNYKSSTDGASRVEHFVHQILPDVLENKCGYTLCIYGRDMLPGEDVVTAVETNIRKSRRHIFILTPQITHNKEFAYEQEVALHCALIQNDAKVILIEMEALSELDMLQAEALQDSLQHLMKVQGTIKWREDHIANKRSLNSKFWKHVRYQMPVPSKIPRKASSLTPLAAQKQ
* hit, by the source's call; i = inactive.

SMILES	ST2 IL33 inh
CC(=O)Oc1ccc2c(=O)c(-c3csc(-c4ccccc4)n3)coc2c1	i
Cn1c(Cc2c[nH]c3ccccc23)nnc1SCC(=O)O	i
COc1ccc(-c2nnc([C@H]3CCN(Cc4ccco4)C3)o2)cc1	i
COc1ccc(CN2CCN(Cc3cccc([N+](=O)[O-])c3)CC2)c(OC)c1OC	i
CN(Cc1ccc([N+](=O)[O-])cc1)C1CCCCC1	i
COc1cccc(NC(=O)NC[C@H]2O[C@@H](CO)[C@@H](O)[C@H]2N2CCC(C)CC2)c1	i
O=C(N1C[C@@H]2[C@H](C1)[C@H]1CC[C@@H]2O1)C12C[C@H]3C[C@@H](C1)CC(n1cncn1)(C3)C2	i
Cc1ccc2c(c1)C1C=CCC1C(c1ccccc1Cl)N2 (configuration not stated)	33%*
Clc1ccc(Nc2ncnc3ccccc23)cc1	i
O=C(CN1CCN(Cc2cccc(Cl)c2)C1=O)NCCN1CCOCC1	i
CNc1nc2c(C)cccn2c(=O)c1C=NCCO	83%*
Cn1c(CNc2ccccc2)cc(=O)n(C)c1=O	i
O=C(Cc1cn2ccsc2n1)N1CC(c2ccncc2)C1	i
C/C(=C\C(=O)c1ccc(Cl)cc1)Nc1ccccc1O	30%*
CS(=O)(=O)N1CCC(N2CCCC(C(=O)NCCc3ccccc3)C2)CC1 (configuration not stated)	i
O=C(c1ccccc1OC1CCN(CC2CCOC2)CC1)N1CCCCC1 (configuration not stated)	i
[O-][n+]1c2ccccc2[n+]([O-])c2cc(O)ccc21	35%*
COc1ccc2c(=O)c(Oc3ccccc3)c(C)oc2c1OC	30%*
Cc1ccc(C)c(N2CCN(S(=O)(=O)c3c(C)[nH]c(=O)[nH]c3=O)CC2)c1	i
Oc1c(C=Nc2ccc(F)cc2)[nH]c2ccc(Br)c(Cl)c12	30%*
CC1(C)CC(N2C(=O)OC(C)([C@H]3CC4C=CC3C4)C2(C)O)CC(C)(C)N1 (some centres not stated)	98%*
COc1cc(Br)c(Br)c(C=Nc2cc(C)ccc2O)c1O	i
COc1ccc2cc3cc(C(=O)Nc4ccc(F)cc4)sc3nc2c1	35%*
CC(N)=NS(=O)(=O)c1ccc(Cl)cc1	i
Cc1[nH]nc(-c2ccc(O)c(O)c2O)c1Oc1ccccc1	42%*
SMILES	ST2 IL33 inh
Cc1c(F)cccc1NC(=O)c1ccc(Cl)cc1	i
O=C(NC1CCCCCC1)c1ccccc1[N+](=O)[O-]	i
C/C=C/CC(=O)N(Cc1ccsc1)C(CC)CO (configuration not stated)	i
COc1cccc(CN2CCC(C(=O)NC3CCCCCC3)CC2)c1	i
COc1ccc(CCNc2oc(COc3ccccc3C)nc2C#N)cc1	38%*
Cc1ccc(/C=C(\C#N)c2nc(-c3ccc(C)cc3)cs2)cc1	54%*
CN1CC2(CCN(C(=O)CCc3cccnc3)C2)OC1=O (configuration not stated)	i
O=C(Nc1cc(-c2nc3ccccc3s2)ccc1Cl)c1ccco1	39%*
COc1cccc(-c2nnc(Nc3nc4ccc(OC)cc4s3)o2)c1	i
CCOC(=O)c1sc2nc(C)nc(N3CCN(c4ccccc4)CC3)c2c1C	i
CCOC(=O)C(C)(C)Sc1nc2c(c(=O)n1-c1ccc(OCC)cc1)SCC2	43%*
COc1ccc2cc3cc(C(=O)Nc4cccc(C#N)c4)sc3nc2c1	i
Brc1ccc2nc(-c3ccccn3)c(Nc3ccccc3)n2c1	i
Cn1cnc2cc(NCc3ccccc3Cl)ccc21	i
Cc1[nH]n(-c2ccccc2)c(=O)c1C=Nc1cc([N+](=O)[O-])cc([N+](=O)[O-])c1	i
C=CCOc1ccc(/C=C2/SC(=Nc3ccccc3)NC2=O)cc1OCC	37%*
CCOc1cc(/C=C2\C(=O)Nc3ccc(Br)cc32)cc(Cl)c1O	33%*
C=CCNC(=O)c1cc2c(=O)n3cccc(C)c3nc2n(CCCn2ccnc2)c1=N	31%*
COc1ccc(OC)c(S(=O)(=O)NC2CCCCC2C)c1 (configuration not stated)	i
c1ccc(Sc2c(-c3ccccc3)nc3ncccn23)cc1	i
O=C(NCCC1=CCCCC1)C1C2C=CC3(CN(Cc4ccccc4Cl)C(=O)C13)O2 (configuration not stated)	i
O=C(CNC(=O)c1cccs1)NC1CC1	i
CC(NC(=O)c1nn(CCO)c2c1CN(Cc1nccs1)CC2)c1ccccc1 (configuration not stated)	i
COCCN(Cc1cnn(C)c1)C(=O)c1ccccc1OC(F)F	i
c1cncc(COC2CCCN(Cc3ccc4nsnc4c3)C2)c1 (configuration not stated)	i
SMILES	ST2 IL33 inh
COc1cccc(/C=C2\C(=O)N(c3cccc(Cl)c3)N=C2C)c1	i
Cc1ccc(C23C[C@@H]4C[C@@H](CC(Cl)(C4)C2)C3)cc1N	i
CCCn1cnnc1CNCC(=O)Nc1cnccn1	i
Cc1cc(C)c(S(=O)(=O)N2CCCCC2)cc1S(=O)(=O)N1CCCCC1	i
CN1CCN(C(=O)CN(c2ccccc2)S(=O)(=O)c2ccccc2[N+](=O)[O-])CC1	i
COc1c(O)cc2c(=O)oc3c(OC)c(O[C@@H]4O[C@H](CO)[C@@H](O)[C@H](O)[C@H]4O)cc4c(=O)oc1c2c34	i
O=C(c1ccccc1Cl)N1CCN(c2ccc([N+](=O)[O-])cc2)CC1	i
COc1ccc(NC(=O)CN2C(=O)C3(OCCCO3)c3ccccc32)c(OC)c1	i
CC(=O)N1CCC(N2CC[C@H](c3nc4ccccc4s3)C2)CC1	i
CC1=NN(c2ccccc2)C(=O)/C1=C\c1ccc(N2CCOCC2)cc1	40%*
COc1ccc(-c2nc3ccc(Br)cc3c(=O)o2)cc1	i
Cc1nc(CC(=O)N2CCc3c(cnc(C)c3CNC(=O)/C=C/c3cccs3)C2)cs1	30%*
Cc1cc(C(=O)NCc2ccc(F)cc2)ccc1[N+](=O)[O-]	52%*
N#C/C(=C\c1cccc(F)c1)c1nc(-c2cc3ccccc3oc2=O)cs1	i
COc1cccc(OCCOc2ccc(/C=C3/C(=O)N(c4ccccc4)N=C3C)cc2OC)c1	43%*
N#C/C(=C\c1ccc(N2CCOCC2)cc1)c1nc2ccccc2[nH]1	i
O=C(Nc1cccc(Cl)c1)c1cccs1	i
Cc1cccc(N2C(=O)NC(=O)/C(=C/c3cn(CC(=O)Nc4ccccc4)c4ccccc34)C2=O)c1	i
Cc1cc(C)nc(N=C(N)Nc2ccc(Cl)cc2Cl)n1	i
CC(C)N(Cc1ccccc1)C(=O)C1CCCN1S(=O)(=O)c1cccc2nsnc12 (configuration not stated)	i
CC1=C[C@@H](CNS(=O)(=O)c2ccccc2)[C@H](C(C)C)C[C@H]1CC(=O)N1CCOCC1	i
COc1ccc2cc3cc(C(=O)Nc4ccc(F)cc4Cl)oc3nc2c1	i
O=[N+]([O-])c1cc(NC2C[C@@H](O)[C@@H](O)CO2)cc(Sc2ccccc2)c1 (some centres not stated)	i
COc1cccc(OC)c1C(=O)Nc1c2c(nn1-c1ccc(F)cc1)CS(=O)C2 (configuration not stated)	i
CN1C[C@@H](NC(=O)CC(C)(C)CC(=O)O)C[C@H]1c1nc(-c2ccccn2)no1	i
SMILES	ST2 IL33 inh
CCc1oc2cc(O)ccc2c(=O)c1-c1ccc2c(c1)OCCO2	i
Cc1cccc(CN(CC(C)O)CC(C)O)c1 (configuration not stated)	i
O=C(Nc1ccccc1C(=O)O)c1ccc(S(=O)(=O)N2CCCCC2)cc1	i
Cc1nn(CC(=O)O)c(C)c1NC(=O)CSc1ccncc1	i
CC(C)c1ccc(C2SCC(=O)N2CCCN2CCN(C)CC2)cc1 (configuration not stated)	i
Cc1ccc(NC(=O)CC(C)C)c([N+](=O)[O-])c1	i
